# Pf growth 96h: Primary qHTS for delayed death inhibitors of the malarial parasite plastid, 96 hour incubation; P. falciparum luciferase reporter growth, 96 h; Potency, µM (doses to about 28.7 µM), without a hit: top-dose activity change, negative = inhibition, hits mostly inhibitors; 6.9% of 320,000 active; AID 504834, 2011; further: on the % scale 0 is the no-effect control and ±100 the full control effect
#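 Infected RBCs, 2% Hct / 0.05% parasitemia final; luciferase-reporter P. falciparum; cpd 96 h, 37 C, 5% CO2; luciferase detection reagent; luminescence.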
# Vaccinia Venus: qHTS for Stage-Specific Inhibitors of Vaccinia Orthopoxvirus: Venus Reporter Primary qHTS | Potency, µM (titrated, usually from 36.5 µM), inactives show top-dose activity change, negative = inhibition, actives largely listed as inhibitors | Vaccinia virus Venus reporter expression, fluorescence | 0.46% of 330,000 active; calls by dose curve; tested in A549 cells; further: on the % scale 0 is the no-effect control and ±100 the full control effect; nearly all actives have a fitted effect of over 30% in size
# HCV inhibitor: qHTS Assay for Inhibitors of Hepatitis C Virus (HCV); Potency, µM (highest dose often 41.8 µM), inactives show at the top dose activity change, negative = inhibition, actives largely listed as inhibitors; 3.4% of 340,000 active; AID 651820, 2012; Huh7.5.1 HCVcc-Cre infection, luciferase reporter, 44 h; further: on the % scale 0 is the no-effect control and ±100 the full control effect
#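 1,000 cells/well; 4 h culture; + compound; + HCVcc-Cre (~0.5 moi); 44 h; luciferase substrate, RT 15 min; read 15 sec.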
# NS1 inh: qHTS Assay for Inhibitors of Influenza NS1 Protein Function. Potency, µM (titrated, usually from 46.1 µM), for the others: at the highest dose activity, positive = more growth. 0.4% of 270,000 active. AID 2326, 2010; calls by dose curve; further: actives are rising curves; nearly all actives have a fitted effect of over 50% in size
#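 A cell-based growth assay was used: compounds that relieve NS1-induced slow growth of budding yeast raise OD600. Assay medium was yeast nitrogen base with ammonium sulphate and -URA supplement, pH 6.0, with 2% galactose.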
# Pf growth 48h: Primary qHTS for delayed death inhibitors of the malarial parasite plastid, 48 hour incubation | P. falciparum luciferase growth in erythrocytes, 48 h | Potency, µM (highest dose often 28.7 µM), for the others: top-dose activity change, negative = inhibition, hits mostly inhibitors | 5.9% of 310,000 active | AID 504832, 2011; further: on the % scale 0 is the no-effect control and ±100 the full control effect
#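 Here the parasites carry a stable luciferase gene and grow inside erythrocytes in Albumax-based RPMI medium with compound for one erythrocytic cycle. Activity is scored as loss of luminescent signal.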
# Vaccinia mCherry: qHTS for Stage-Specific Inhibitors of Vaccinia Orthopoxvirus: mCherry Reporter Primary qHTS; Vaccinia virus mCherry reporter infection, fluorescence; Potency, µM (top dose mostly 36.5 µM), for the others: at the top dose activity change, negative = inhibition, most hits filed as inhibitors; 0.63% of 310,000 active; AID 720579, 2013; calls by dose curve; tested in A549 cells; further: on the % scale 0 is the no-effect control and ±100 the full control effect; nearly all actives have a fitted effect of over 35% in size
# An asterisk follows results filed as active; i = inactive; ? = inconclusive; nt = not tested or not shown; [ ] = dose if it differs, or a comment. Shown are actives, neighbours in structure and some others; about 11% of the full set was active somewhere. Unless noted, the call rests on the fitted dose curve; in most records, active means well fitted inhibition curve with a large enough effect; inconclusive means small, poorly fitted or top-dose-only effect, or another doubt; inactive means no such curve, though single readings can be large or run the other way. Potency means the concentration at half of the fitted maximal effect.
SMILES,Pf growth 96h,Vaccinia Venus,HCV inhibitor,NS1 inh,Pf growth 48h,Vaccinia mCherry
CCN(C(=O)COC(=O)C(O)(c1ccccc1)c1ccccc1)c1c(N)n(Cc2ccccc2)c(=O)[nH]c1=O,3%,-7%,?,nt,-15%,-21%
CCOC(=O)C1=C(CN(C)Cc2ccccc2)NC(=O)NC1c1ccc(OC)cc1 (stereo unspecified),nt,-17%,nt,nt,nt,-3%
CCN(CC(=O)Nc1c(F)cccc1F)C(=O)c1ccc(NC(=O)CC2SC(N3CCCC3)=NC2=O)cc1 (stereo unspecified),13µM*,-12%,5%,nt,0%,i
O=C(NC1CCCc2c1cnn2-c1cc(F)cc(F)c1)c1ccccn1 (stereo unspecified),nt,-19%,-13%,nt,nt,-13%
COc1cc(OC)cc(C(=O)NCC(=O)N2CCN(S(=O)(=O)c3ccccc3F)CC2)c1,nt,nt,21%,nt,nt,nt
O=C(NCc1cc(Cl)cc(Cl)c1)c1ccc2nc([C@@H]3O[C@H](CO)[C@H](O)[C@H](O)[C@H]3O)[nH]c2c1,nt,-1%,nt,nt,nt,1%
CCCCCCN(C(=O)CCCCCN1C(=O)NC(c2cccc([N+](=O)[O-])c2)C(C(=O)OCc2ccccc2)=C1C)C(C(=O)NCCCC)c1ccc(OCC(=O)OC)c(C(=O)OC)c1 (stereo unspecified),5.2µM*,nt,nt,?,?,nt
Cc1ccc(NC(=O)c2cc(=O)c3ccccc3o2)c(C)c1,3%,-16%,4%,4%,76%,-16%
Cc1ccc(C)c(NC(=O)N2CC=C(c3c[nH]c4ccccc34)CC2)c1,nt,-2%,nt,nt,nt,-12%
CCc1ccc(OC)c(S(=O)(=O)N2CCN(C(=O)c3ccco3)CC2)c1,?,nt,-4%,6%,-2%,nt
COc1cccc2[nH]c(-c3ccccn3)nc12,nt,nt,nt,8%,nt,nt
Cc1nn(-c2ccccc2)c2c1C(O)n1c(nc3ccccc31)S2 (stereo unspecified),-15%,-12%,11µM*,3%,1.7µM*,i
Cc1nn(C(C)C(=O)NC2CCC(C)CC2)c(=O)c2nn(-c3ccccc3)c(C)c12 (stereo unspecified),16%,nt,?,-3%,-2%,nt
CCOC(=O)c1c(NC(=O)c2ccn(CC)n2)sc2c1CCCC2,nt,-16%,?,-55%,10µM*,-5%
COc1cc2c(cc1NC(=O)c1ccc3c(c1)OCO3)oc1ccccc12,31%,5%,14µM*,-12%,100%,-9%
CC(=O)N1CCN(c2ccccc2NC(=O)COc2ccc(Cl)cc2Cl)CC1,nt,-8%,?,-68%,10µM*,nt
COc1cccc(-c2sc3ccc(OC)cc3c2C#CCC(C)O)c1 (stereo unspecified),?,?,?,nt,?,-19%
CCOC(=O)c1c(NC(=O)Cc2cccs2)sc(C(=O)NC2CCCC2)c1C,?,-9%,-9%,6%,18%,-6%
COc1ccc(C2NN=C(c3c[nH]c4ccccc34)C2O)cc1 (stereo unspecified),?,1%,11µM*,12%,?,-3%
Cc1ccc2cc(CN(CCCO)S(=O)(=O)c3cccc4nsnc34)c(=O)[nH]c2c1,4.1µM*,nt,11%,?,nt,nt
CCC(C(=O)Nc1ccccc1Cl)n1nc(C)c2c(C)n(-c3ccccc3)nc2c1=O (stereo unspecified),39%,-5%,?,8%,?,i
Cc1cc(C)cc(OC(C)C(=O)Nc2ccc(S(=O)(=O)Nc3cc(C)nc(C)n3)cc2)c1 (stereo unspecified),13µM*,-10%,-15%,-9%,1%,-2%
O=S(=O)(c1cccs1)N1CCN(c2ccnc3cc(Cl)ccc23)CC1,6.6µM*,?,?,-6%,9.3µM*,?
COC(=O)c1c(NC(=O)CSc2nc3ccccc3c(=O)n2-c2ccccc2)sc(C)c1C,9.3µM*,4%,?,9%,?,i
Cc1cc[n+]2c3c(cccc13)CCC2,nt,nt,10%,-1%,3.7µM*,nt
SMILES,Pf growth 96h,Vaccinia Venus,HCV inhibitor,NS1 inh,Pf growth 48h,Vaccinia mCherry
COc1ccc(OC)c(NC(=O)c2cc(CN3CCCC3)on2)c1,nt,-15%,nt,nt,nt,-10%
COC(=O)[C@@]12CCCCN1[C@H](c1ccc(-c3ccccc3)cc1)[C@H]1C(=O)N(C)C(=O)[C@H]12,1%,-29%,-3%,nt,-19%,?
O=C(/C=C/c1ccc(S(=O)(=O)N2CCOCC2)cc1)NCCc1ccc(C(F)(F)F)cc1,6.6µM*,nt,?,nt,12µM*,nt
Cc1cc(NC(=O)CSc2nc3ccsc3c(=O)n2CCCCC(=O)O)no1,4.7µM*,nt,23%,14%,12%,nt
CCN(CC)CCCn1c(=S)[nH]c2ccc(Cl)cc2c1=O,-6%,nt,?,-4%,?,nt
COc1cc(/C=C/c2ccc3cccc([N+](=O)[O-])c3n2)ccc1OCC#N,-19%,-19%,4.5µM*,15%,-23%,?
CN(c1ccccc1)S(=O)(=O)c1ccc(C(=O)NCc2ccc(F)cc2)cc1,nt,nt,-20%,nt,nt,nt
CCC1=C(OC(=O)N(CC)CC)N2C(=O)OC(=NCc3ccccc3)[C@]2(C)[C@H]2C1=CC[C@H]1C(=O)N(CC(=O)OC)C(=O)[C@H]12,9.3µM*,-12%,4%,-7%,8.3µM*,-27%
Cc1ccc(S(=O)(=O)NCC(=O)OCC(=O)c2cccs2)cc1,13µM*,-1%,19%,3%,-2%,-12%
CCN1C(=O)[C@H]2[C@@H](c3ccc(OC)cc3)N3C(=O)CN(CC4CC4)C(=O)[C@@]3(C)[C@H]2C1=O,86%,1%,10µM*,-2%,0%,-19%
O=c1c2ccccc2[nH]c(=S)n1CCN1CCCC1,5%,-8%,18%,4%,-4%,i
CCN1CCN(c2ccc(N)cc2C)CC1,?,5%,-12%,-4%,?,-8%
NC(=S)N=Nc1c(O)[nH]c2ccccc12,?,?,19%,-8%,45%,13µM*
CCc1ccccc1NC(=S)NCC1CCN(c2ccc(OC)cc2)C1 (stereo unspecified),?,nt,?,-31%,12µM*,nt
Cc1cc(NC(=O)Cn2c(=O)n(Cc3ccccc3)c(=O)c3ccccc32)no1,0%,-16%,13%,3%,9.3µM*,-19%
CCCCC(=O)N(C)c1c(CC)nc2c(OCCOc3ccc(F)cc3)cccn12,nt,-10%,nt,nt,nt,16%
NC(=O)c1cc([N+](=O)[O-])ccc1NCCc1ccccc1,13µM*,nt,11µM*,-2%,-1%,nt
O=C(NNc1ccccc1[N+](=O)[O-])Nc1ccc(Cl)c(Cl)c1,?,-17%,?,-47%,-5%,i
COC(=O)C1=C(c2ccc(F)cc2OCc2ccccc2)C[C@@H]2CC[C@H]1N2C(=O)NCc1ccccc1,4.1µM*,-28%,-28%,nt,9.3µM*,i
COc1ccc(Cl)cc1S(=O)(=O)NC(C)C(=O)NCCCn1ccnc1 (stereo unspecified),13µM*,-6%,12%,nt,3%,i
O=C(Nc1ccc2nc3ccccc3nc2c1)c1ccccc1,-2%,?,?,-9%,107%,10µM*
CN(C)c1ccc(C=c2c3ccccc3n3c2cc(-c2ccccc2)[n+]3C)cc1,nt,252%,?,nt,nt,87%

# Source: PubChem BioAssay (National Center for Advancing Translational Sciences (NCATS))
